Measurements from PubChem BioAssay AID504408 (Broad Institute, 2011).
The campaign covered roughly 300,000 compounds. About 5,200 (1.7%) were called active.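 Rule for the calls: active = mean replicate activation of at least 50% with a set share of replicates each reaching 50%; inconclusive = only one of those two conditions met; inactive = mean below 50% and too few replicates reaching it.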 Many of the other results were omitted from the sample, so actives are more common in it than they were.

Assay: HSF-1 activators, primary screen, NIH3T3-HGL cells, MG132 stress, luminescence, single point (AID 504408);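 note: 0% = median of the neutral control wells and 100% = twice that signal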
Settings: NIH3T3-HGL HSF-1 luciferase reporter, MG132, 8 h; at 9 µM; hits give high values; 100% = twice DMSO control signal

activation, active:
Cc1cc(C(=O)N2CCN(c3ccccn3)CC2)c(C)o1 62.2%
Cc1ccc2nc(-c3ccc(SCC(=O)Nc4cc(C)on4)nc3)[nH]c2c1 55.5%
Cc1csc(NC(=S)Nc2cccc(Cl)c2)n1 58.4%
Cc1ccc(N2C(=O)SC(N(CC(=O)O)c3ccc(C)cc3)C2=O)cc1 (stereo not drawn) 96.4%
CCOC(=O)N1CCN(C(c2cccnc2)c2ccc3cccnc3c2O)CC1 (stereo not drawn) 67.9%
Cc1cccc(-c2noc(-c3ccc(F)cc3)n2)c1 55%
O=C(Nc1ccc(Br)cn1)c1ccc([N+](=O)[O-])cc1Cl 69.9%
Clc1ccc(-c2csc(-c3ccncc3)n2)cc1 58%
COCCn1c(SCC(=O)Nc2ccccc2F)nc2c(c1=O)SCC2 54.8%
Cc1ccc(-c2csc(-c3c[nH]c4ccccc34)n2)cc1 62%
CCOC(=O)CNC(=O)CSc1nnc(COc2ccc(Cl)cc2)n1CC 52.7%
Cc1onc(NC(=O)c2ccc([N+](=O)[O-])o2)c1Br 52.4%
CCOC(=O)/C(C#N)=C/c1ccc(N2CCCCC2)cc1 54.1%
Cc1ccsc1C(=O)N/N=C/c1ccc([N+](=O)[O-])cc1 59%
Cc1cccc(NC(=O)c2ccc([N+](=O)[O-])o2)c1 56.4%
Cc1ccc(N(Cc2ccc(C(=O)Nc3ccccc3C(=O)NCc3ccco3)cc2)S(C)(=O)=O)cc1C 87.4%
COC(=O)CNC(c1ccccc1Cl)c1cc(Br)ccc1NC(=O)CCN1CCOCC1 (stereo not drawn) 57.8%
COc1ccc(Cl)cc1NC(=O)CN(C)C(=O)CCCc1c[nH]c2ccccc12 60.8%
Cc1cc2nc(SCCN3CCOCC3)[nH]c2cc1C 53.2%
O=C(c1ccc[nH]c1=S)N1CCN(S(=O)(=O)c2ccc(Br)cc2Cl)CC1 58%

activation, inactive:
O=C(c1ccc(Cl)c(S(=O)(=O)N2CCCCC2)c1)N1CCCCCC1 -11.6%
COc1cc(/C=N/NC(=O)c2cc(-c3ccccc3C)nc3ccccc23)cc(OC)c1O 18.6%
COc1ccc(S(=O)(=O)N2CCCC2CNC(=O)C(=O)NC2CC2)cc1 (stereo not drawn) 5.75%
NC(=S)N/N=C/c1ccc([N+](=O)[O-])cc1 19.9%
CCN1CCN(C(=O)N(Cc2ccc(Cl)cc2)S(=O)(=O)c2ccc(C)cc2)CC1 0.289%
CCCCN(C(=O)CSCC(=O)Nc1ccc(OC)cc1)c1c(N)n(CCC)c(=O)[nH]c1=O -4.27%
COc1ccc(S(=O)(=O)NCC(c2ccco2)N2CCOCC2)cc1 (stereo not drawn) -18.5%
CCC(=O)Nc1ccc(C(=O)Nc2cc(C)on2)cc1 11.5%
O=C1CCCC(O)=C1C=NCCc1ccccc1 21%
CC(=O)NC(Cc1c[nH]c2ccccc12)C(=O)NCCc1ccccc1 (stereo not drawn) -11.2%
COc1ccc(Cl)cc1NC(=O)CN(C)C(=O)c1cc2ccccc2cc1OC 21%
O=C(NC1CCCCC1)c1cc(C2CC2)on1 24.7%
CC(Oc1ccc(Br)cc1)C(=O)NCC(c1ccco1)N1CCCCC1 (stereo not drawn) 12.7%
O=C(NCc1ccccn1)Nc1ccc(Cl)cc1 -2.45%
COc1ccc(/C=N/Nc2ccccc2C(=O)O)cc1 12.9%
CC(OC(=O)CCC(=O)c1ccccc1)C(=O)Nc1ccc(F)cc1 (stereo not drawn) -12.9%
C/C(=N\Nc1ncc(Cl)cc1Cl)c1cccs1 -33.8%
COc1ccc(CNC(=O)CNC(=O)c2sc3ccccc3c2Cl)cc1OC 5.99%
CCOC(=O)COc1ccc([N+](=O)[O-])cc1 9.19%
COC(=O)[C@@]12CCCN1[C@H](c1ccc(-c3ccc(F)cc3)c(OC)c1)[C@H]1C(=O)N(C)C(=O)[C@H]12 42.9%
N#CCCN(C(=O)COC(=O)C1CCN(c2ccc(C(F)(F)F)cn2)CC1)c1ccc(F)cc1 9.78%
Cc1cc(=O)oc2cc(OC(C)C(=O)NCCc3ccc(S(N)(=O)=O)cc3)ccc12 (stereo not drawn) 12.2%
CCc1ccc(C2C(C#N)=C(N)Oc3n[nH]c(CC(=O)OC)c32)cc1 (stereo not drawn) 3.08%
CC(OC(=O)C1CC(=O)N(Cc2ccccc2)C1)C(=O)Nc1ccccc1[N+](=O)[O-] (stereo not drawn) 8.17%
COc1ccc(-c2c3c(=O)n(C)c(=O)n(C)c3cn2NC(C)=O)cc1 -5.15%
CC(C)Oc1ccc(S(=O)(=O)N2CCOCC2)cc1NC(=O)C1CSC2(C)CCC(=O)N12 (stereo not drawn) 0.413%
Cc1ccc(-c2nn(-c3ccccc3)cc2C(=O)NCCCN2CCCC2=O)cc1 -4.32%
CN(CC(=O)Nc1cccc(F)c1)C(=O)C1=COCCO1 3.81%
O=[N+]([O-])c1cccc(C=NN=Cc2ccccc2O)c1 -25.2%
CCOC(=O)CC1C(=O)NCCN1c1nc2c(C)cccn2c(=O)c1/C=C1\SC(=S)N(C(C)CC)C1=O (stereo not drawn) -29%
COc1ccccc1C(=O)NC(=O)COC(=O)C1CC1 16%
Cc1ccc(-c2nn(-c3ccc(F)cc3)cc2C(=O)NCC(c2cccs2)N2CCOCC2)cc1 (stereo not drawn) -1.83%
CCOC(=O)c1ccc(NC(=S)N2CCCC2)cc1 17.9%
N=c1oc2ccccc2cc1C(=O)N/N=C/c1ccccc1 22.1%
COc1ccc(-c2cc(C(=O)N/N=C/c3cccnc3)c3ccccc3n2)c(OC)c1 5.29%
O=C(NCc1ccccc1Cl)C(=O)NCC1CCCN1S(=O)(=O)c1cccs1 (stereo not drawn) 4.38%
O=C1CN(C(=O)COc2c(Cl)cccc2Cl)c2ccccc2N1 -79.7%
Cc1ccc(C(=O)Nc2nc3ccc(Cl)cc3s2)o1 44.3%
CCOc1ccc2nc(Nc3nc4ccc(NC(C)=O)cc4s3)sc2c1 36.7%
CCCC(=O)Nc1c(O)c2ccccc2[nH]c1=O -31.5%
CC(C)n1c(COc2ccccc2)nc2ccccc21 12.3%
O=[N+]([O-])c1ccccc1/C=C/CN1CCCC(CO)C1 (stereo not drawn) -4.33%
CCOc1ccc(C(=O)CCC(=O)NC2=NCCS2)cc1 12.7%
CCNc1nc(-c2cc3ccccc3o2)cs1 25.2%
CCCCn1c(N)c(N(CC(C)C)C(=O)c2ccc(-n3c(C)ccc3C)cc2)c(=O)[nH]c1=O 4.3%
Cc1ccc(C2=NN(C(=O)CSc3nc(N)cc(N)n3)C(c3ccco3)C2)cc1 (stereo not drawn) 22.7%
FC(F)(F)c1ccc2c3n(nc2c1)CCN=C3c1ccc(Cl)cc1 -14.8%
Cn1cccc1C(=O)NNC(=O)COc1ccc(Br)cc1 1.2%
O=C(Cc1ccc(-c2ccccc2)cc1)NC(c1ccccc1)c1ccccc1 0.938%
COc1cc(C(=O)OCc2ccc([N+](=O)[O-])cc2)cc(OC)c1OC 12.4%
O=C(COC(=O)c1cccc(Cl)c1)Nc1ccc2[nH]c(=O)[nH]c2c1 9.55%
CCc1ccc(CNC(=O)CCc2nc(-c3cccs3)no2)cc1 3.43%
CC1(C)C/C(=N/Nc2ccc([N+](=O)[O-])cc2[N+](=O)[O-])C(C)(C)O1 -1.15%
CCc1ccccc1N(CC(=O)NCCSCc1ccco1)S(C)(=O)=O 6.86%
Cc1c(C(=O)OCC(=O)N2CCCC2=O)oc2ccccc12 16.8%
CN1C(=O)c2ccc(C(=O)Nc3ccc(Br)cn3)cc2C1=O -4.17%
CCN(CC)CCn1c2c(c(SCC(=O)Nc3nc4ccccc4s3)nc1=O)CCCC2 -7.63%
COc1cc(/C=C(\C#N)c2nc3ccccc3[nH]2)ccc1O 20.9%
Cc1cc(=O)oc2cc(NC(=O)C(C)Oc3ccccc3)ccc12 (stereo not drawn) -3.4%
CCc1cc(C(N)=O)c(NC(=O)c2ccc(OC)cc2)s1 15.1%
O=C(NCC(c1ccco1)N1CCc2ccccc2C1)c1ccccc1Cl (stereo not drawn) 6.39%
Cc1nn(C)c(C(=O)NNC(=S)NC2CCCCC2)c1Cl 22.3%
O=C(N/N=C/c1cc(Br)c(O)c([N+](=O)[O-])c1)C(O)(c1ccccc1)c1ccccc1 3.81%
CCCCn1c(N)c(N(CC(C)C)C(=O)c2cccc(S(=O)(=O)N3CCN(C(C)=O)CC3)c2)c(=O)[nH]c1=O -4.85%
Cc1csc2nc(O)c(C(=O)NCCN3CCOCC3)c(=O)n12 -6.85%
Cc1ccc(C)c(C(C)NC(=O)C2CCCO2)c1 (stereo not drawn) 2.29%
COc1ccc(NC(=O)c2cc(-c3cc(OC)c(OC)c(OC)c3)nc3ccccc23)c(OC)c1 -3.17%
CCN(CC(=O)Nc1c(F)cccc1F)C(=O)CN1c2cccc3cccc(c23)S1(=O)=O -9.4%
O=C1CC(c2ccccc2)CC(O)=C1C=NCCN1CCOCC1 (stereo not drawn) -5.8%
O=C(Nn1c(-c2ccccc2)nc2ccccc2c1=O)c1ccc([N+](=O)[O-])cc1 19.1%
CC(=O)c1nn(-c2ccc(C)cc2)cc1C(=O)c1cccc(Br)c1 -31.9%
CCCc1cc(=O)[nH]c2nnc(SCC(=O)Nc3nnc(SCC)s3)n12 -4.43%
CCC(=O)/C(=C(/O)c1ccccc1)c1nc2ccccc2[nH]1 4.66%
